Screening data from PubChem BioAssay.
DRD3 antagonist – antagonists of human D3 dopamine receptor. P35462. D3R cells, DiscoveRx beta-arrestin luminescence, antagonist mode; hits give low values. max response, negative = inhibition, %. 2.5% of 360,000 active; in the data active means max response below about -50%; inconclusive means no clear call, values can overlap the other calls
Target sequence (P35462 whole entry, looked up): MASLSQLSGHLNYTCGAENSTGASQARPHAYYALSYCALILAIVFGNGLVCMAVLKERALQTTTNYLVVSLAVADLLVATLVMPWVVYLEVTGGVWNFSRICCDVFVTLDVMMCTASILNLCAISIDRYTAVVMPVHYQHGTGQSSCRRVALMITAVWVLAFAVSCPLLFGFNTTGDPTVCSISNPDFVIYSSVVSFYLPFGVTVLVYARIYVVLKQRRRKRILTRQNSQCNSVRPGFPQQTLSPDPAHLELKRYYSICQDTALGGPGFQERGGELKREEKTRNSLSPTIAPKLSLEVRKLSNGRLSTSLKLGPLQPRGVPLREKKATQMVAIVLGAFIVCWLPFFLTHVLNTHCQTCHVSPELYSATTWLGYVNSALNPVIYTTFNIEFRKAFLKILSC
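Cells expressing the human receptor were seeded at 1500 cells/well, incubated overnight at 37 degrees C in 5% CO2, then exposed to library compounds with dopamine controls for 90 minutes at 37 degrees C before luminescent detection.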
DRD3 agonist – D3 dopamine receptor (human) agonism; max activation, %; P35462; 0.58% of 410,000 active; D3R DiscoveRx beta-arrestin cells, luminescence, 90 min; in the data active means max activation above about 30%
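Agonist mode: compounds and dopamine controls were applied to plated cells for 90 min at 37 degrees C after an overnight attachment at 1500 cells/well. Luminescent read-out followed 30 - 60 minutes at room temperature with DiscoveRx detection reagent.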
D1 agonist – human D1 receptor agonism; P21728; HEK293 T-REx D1 cells, calcium flux, agonist mode; activation, % at 2 µM; 1% of 360,000 active; in the data active means activation above about 30%
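Agonism was scored from calcium flux recorded over 180 s (1 read/s) after pintool compound addition, following a 10-cycle baseline. Cells were inducible force-coupled HEK293 TREx D1, plated overnight at 30 C and loaded with no-wash calcium dye.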
D1 antag – antagonists of human D1 dopamine receptor | P21728 | HEK293 TREx D1 cells, calcium flux, dopamine EC80; hits give low values | activity change, negative = inhibition, % at 10 µM | 3.2% of 360,000 active; in the data active means activity change below about -30%
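Tetracycline-induced HEK293 Trex D1 cells, force-coupled to calcium, dye-loaded; compounds added and read 180 s, then EC80 dopamine added and calcium flux tracked kinetically another 180 s.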
D1 PAM – enhances dopamine response at the human D1 receptor; HEK293 TREx D1 cells, calcium flux, dopamine EC20 potentiation; AID 504651; 0.036% of 360,000 active; potentiation, % at 10 µM; in the data active means potentiation above about 30%
Large screens that a line does not name were inactive. The list is not random: actives were taken first. Their share in the collection is about 6%.

COc1ccc(OCC(O)CN2CCN(c3ccc(OC)cc3)CC2)cc1 (configuration not stated)	DRD3 antagonist inconclusive
CCN(CC)CCNC(=O)c1ccc(NC(=O)c2ccc(S(=O)(=O)N3CCCCCC3)cc2)cc1	D1 antag -56.8
CC(=O)N[C@@H]1C(O[C@H]2O[C@H](C(=O)O)C(O)[C@H](O)[C@H]2O)[C@H](O)[C@@H](CO)O[C@H]1O[C@@H]1C(C(=O)O)O[C@@H](O[C@H]2[C@H](O)[C@@H](CO)OC(O)[C@@H]2NC(C)=O)[C@H](O)[C@H]1O (some centres not stated)	none (no result: DRD3 antagonist, D1 agonist, D1 antag, D1 PAM)
CCCCC(=O)NC(c1ccc(N(CC)CC)cc1)c1ccc2cccnc2c1O (configuration not stated)	DRD3 agonist 32.4
Cc1cc(N2CCCCC2)nc2ccc(NC(=O)/C=C/c3ccccc3OC(C)C)cc12	none (no result: DRD3 antagonist)
Cc1nn2c(=O)cc(COc3ccc(/C=C(\C#N)C(=O)Nc4ccc(F)cc4)cc3)nc2s1	DRD3 agonist 78 (no result: DRD3 antagonist)
CCOC(=O)N1CCN(S(=O)(=O)c2ccc(OC)c(OC)c2)CC1	none
CC1CCc2c(sc3nnn(CC(=O)Nc4cccc(C(F)(F)F)c4)c(=O)c23)C1 (configuration not stated)	none (no result: DRD3 antagonist)
CCCCOc1ccc(C(=O)NNC(=O)C2C3CCC(C3)C2C(=O)O)cc1 (configuration not stated)	none
CSc1ccc(S(=O)(=O)Nc2c(C)cccc2C)cc1	DRD3 antagonist -166.5
Cc1cccc(NC(=O)c2ccc3snnc3c2)c1	none (no result: DRD3 antagonist)
Nc1nc(-c2cccs2)c(CC(=O)O)s1	D1 antag -38.4
c1ccc(-n2cc(CNCCc3cscn3)c(-c3ccc4c(c3)OCO4)n2)cc1	DRD3 antagonist -62
COc1ccc2nc(N(Cc3cccnc3)C(=O)Cc3ccccc3)sc2c1	none (no result: DRD3 antagonist, D1 antag)
O=C(CN1C(=O)COc2ccccc21)NCCCN1CCOCC1	none
CCOc1ccccc1CNC(=O)C1CCN(Cc2cc3ccccc3n2Cc2ccccc2)CC1	none (no result: DRD3 antagonist)
CC(C)N1CC(C(=O)Nc2ccc(Cl)c(Cl)c2)CC1=O (configuration not stated)	DRD3 agonist 72.2
CCOc1ccc(NC(=O)CSc2nccn2C2CCCC2)cc1	none (no result: DRD3 antagonist)
COc1ccccc1-c1nc(S(=O)(=O)c2ccccc2)c(N2CCC(C)CC2)o1	none (no result: DRD3 antagonist)
C=C(CN(C)C)C(=O)c1cc(C)ccc1C	DRD3 antagonist -87.6 (no result: D1 agonist, D1 antag, D1 PAM)
Cc1ccc(C(C)C)c(OCCCN(C)Cc2ccccc2)c1	DRD3 antagonist -61
CN1/C(=C\C=C2/SC(=S)N(CC(=O)O)C2=O)C(C)(C)c2ccccc21	DRD3 antagonist -79.5, D1 agonist 181.9
Cn1nnnc1Sc1ncnc2scc(-c3cccc(N)c3)c12	none (no result: DRD3 antagonist, DRD3 agonist)
CCc1nc(SCc2cc(=O)c3cc(F)ccc3[nH]2)n[nH]1	none (no result: DRD3 antagonist)
CCN1C(=NCCc2ccc(Br)cc2)N[C@@H](c2ccccc2)[C@H](C(=O)OC)[C@H]1C	DRD3 antagonist -88.4
Cc1cc(C(=O)NCc2ccccc2Cl)c2ccccc2n1	D1 antag -63
O=C(CN1CCCC1)Nc1nc(-c2ccc3c(c2)CCN3C(=O)c2ccccc2F)cs1	D1 antag -87
COc1ccc(-c2cn3c(C)c(C(=O)Nc4cccc(C)n4)sc3n2)cc1	D1 antag -59
CCOC(=O)[C@H]1[C@H]2COc3ccc(OC)cc3[C@@H]2N2C(=O)CN(Cc3ccco3)C(=O)[C@@]12C	none (no result: D1 antag)
FC(F)(F)c1nnc(-c2ccccc2)nc1Sc1ccccc1	DRD3 antagonist inconclusive (no result: D1 agonist, D1 antag, D1 PAM)
COc1ccc(C(=O)C=Cc2ccc3c(c2)OCO3)cc1OC	none (no result: D1 agonist, D1 antag, D1 PAM)
Cc1ccc2nc(NC(=O)CSc3nccn3Cc3ccc(F)cc3)sc2c1	none (no result: DRD3 antagonist)
Cc1ccc(CCNC(=O)c2ccc(CSCc3ccccc3C)o2)cc1	none (no result: DRD3 antagonist)
COCCNC(=O)C1c2ccccc2C(=O)N(CCOC)C1c1ccc(F)cc1 (configuration not stated)	none
NS(=O)(=O)c1ccc(NC(=O)CSc2ccccc2)cc1	none
CC(C)(O)C#Cc1ccc(CN2CCN(Cc3ccsc3)C(CCO)C2)s1 (configuration not stated)	none
C=CCc1cc(Cl)ccc1OCCOCCNC(C)CC (configuration not stated)	DRD3 antagonist inconclusive
COc1ccc(OC)c(CNC(=O)c2cc(S(=O)(=O)N3CCC(C)CC3)cn2C)c1	none (no result: DRD3 antagonist)
CCCOc1ccc(Br)cc1CSC(=N)N	D1 agonist 49
COc1ccc(N2CCN(C(=S)Nc3cccc(C)c3)CC2)cc1	D1 antag -41
COc1ccccc1CNCC(O)(c1ccc(F)cc1)c1ccc(F)cc1	D1 antag -52
Cc1cc2oc3c(c(=O)c2cc1C)C(c1ccc(C(C)C)cc1)N(c1nc(C)c(C)s1)C3=O (configuration not stated)	none (no result: DRD3 antagonist)
CCCNC(=O)C1(C)CCN(Cc2ccc3ccccc3c2Br)C1 (configuration not stated)	DRD3 antagonist -51 (no result: D1 agonist, D1 antag, D1 PAM)
Cc1ccc(N2C(=O)N3[C@H](c4cccc(C)c4)[C@@H]4C(=O)N(Cc5ccccc5)C(=O)[C@@H]4[C@]3(C)C2=O)cc1	DRD3 antagonist inconclusive
COc1ccc(C(CNC(=O)COc2ccc(F)cc2Cl)N2CCCCC2)cc1 (configuration not stated)	none
COc1ccc(OC)c(-c2csc(NC(=O)Cc3ccccc3OC)n2)c1	DRD3 antagonist -63 (no result: D1 PAM)
CCCCNC(=O)/C(C#N)=C/c1ccc(F)cc1F	D1 antag -52.5
CCOc1cccc(-c2c(C(=O)N/N=C/c3cccs3)nnn2-c2nonc2N)c1	D1 agonist 30
Cc1nc2sc(C)c(C)n2c(=O)c1S(=O)(=O)N1CCN(c2ccccc2F)CC1	none (no result: DRD3 antagonist)
CSCc1cc(N(C)c2ccccc2)nc(-c2ccccn2)n1	DRD3 antagonist -75.4
OC[C@H]1O[C@@H](n2cnc3c2NC=NC[C@H]3O)C[C@@H]1O	DRD3 agonist 44.2 (no result: DRD3 antagonist, D1 agonist, D1 antag, D1 PAM)
CCOc1ccc(C[C@H]2NC(=O)CCSSC[C@@H](C(=O)N3CCC[C@H]3C(=O)N[C@@H](CCCN)C(=O)NCC(N)=O)NC(=O)[C@H](CC(N)=O)NC(=O)[C@H]([C@@H](C)O)NC(=O)[C@H]([C@@H](C)CC)NC2=O)cc1	none (no result: DRD3 antagonist, D1 agonist, D1 antag, D1 PAM)
O=C(/C=C/c1ccccc1Cl)Nc1nc(-c2cccs2)ns1	none (no result: DRD3 antagonist)
O=S(=O)(NCCc1csc2nc(-c3ccc(Cl)cc3)nn12)c1cccs1	none (no result: DRD3 antagonist, D1 antag)
Cc1ccc(C(NC(=O)C2CCN(Cc3ccc(Cl)c(Cl)c3)CC2)c2ccccn2)cc1 (configuration not stated)	none (no result: D1 agonist, D1 antag, D1 PAM)
CC(O)CNCCCOc1ccc(Cl)cc1C(C)(C)C (configuration not stated)	DRD3 antagonist -52.7
CCN(CC)c1ccc2cc(C(=O)Nc3ccccn3)c(=O)oc2c1	none
CC(C)(C)OC(=O)N1CCC(c2c(C(=O)N3CCCCC3)cnn2-c2ccccc2Cl)CC1	none (no result: DRD3 antagonist)
N#C/C(=C\c1ccc(-c2cccc(Cl)c2)o1)C(=O)Nc1cccc2cccnc12	DRD3 antagonist -50.7
Cc1ccccc1-n1nnnc1SC(C)C(=O)Nc1ccc(N2CCN(C)CC2)cc1 (configuration not stated)	D1 antag -68
Cc1ccc(Oc2ccc(S(=O)(=O)Nc3ccc(C(=O)O)cc3)cc2)cc1	D1 antag -42
CCOC(=O)N1CCc2c(sc(NCc3cccs3)c2C(=O)Nc2cc(Cl)ccc2OC)C1	none (no result: DRD3 antagonist)
